In PubChem BioAssay (EPA / NIEHS) one finds outcome and AC50 data, which are given here for 17 compounds.

Calls of active or inactive are those of the source. Rule for the calls: active = hit-call score of the fitted dose curve at least 0.9, where 1 is the maximum; inactive = score below 0.9.

What all share (details): mRNA level, 48 h; actives raise or lower the signal
Read-out in test [1]: ATP-citrate lyase (ACLY), ACLY (gene 47)
The test is described as follows: LTEA_HepaRG_ACLY: Life Technologies and Expression Analysis (LTEA) Assay for ATP-citrate lyase (ACLY) using HepaRG (AID 2283466). The method in brief:
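Differentiated HepaRG cells exposed 48 h in serum-free induction medium to eight half-log concentrations up to 100 uM in 0.5% DMSO, duplicates. Transcript measured by Fluidigm TaqMan qRT-PCR, normalized to ACTB, GAPDH, POLR2A; bidirectional fit versus DMSO.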

Read-out in test [2]: Peroxisomal acyl-coenzyme A oxidase 1 (ACOX1) gene, ACOX1 (gene 51)
Nature of the test: LTEA_HepaRG_ACOX1: Life Technologies and Expression Analysis (LTEA) Assay for Peroxisomal acyl-coenzyme A oxidase 1 (ACOX1) gene using HepaRG (AID 2283467). The method in brief: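 HepaRG cells, plated 48 h then switched to serum-free induction medium, were exposed in duplicate for 48 h to 8-point half-log concentrations up to 100 uM in 0.5% DMSO. ACOX1 mRNA was measured by qRT-PCR, normalized to ACTB/GAPDH/POLR2A, and fitted bidirectionally versus DMSO.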

Read-out in test [3]: Alkaline Phosphatase, Placental (ALPP) gene, ALPP (gene 250)
The test is described as follows: LTEA_HepaRG_ALPP: Life Technologies and Expression Analysis (LTEA) Assay for Alkaline Phosphatase, Placental (ALPP) gene using HepaRG (AID 2283468).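 For AC50: differentiated human HepaRG liver cells in serum-free induction medium.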 In short, it runs like this:
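Expression of ALPP was quantified by qRT-PCR against three housekeeping genes in human HepaRG cultures treated for 48 h with an eight-point concentration series up to 100 uM. Activity in either direction was fitted relative to 0.5% DMSO.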

Read-out in test [4]: Bcl-2 (BAD) gene, BAD (gene 572)
The test is described as follows: LTEA_HepaRG_BAD: Life Technologies and Expression Analysis (LTEA) Assay for Bcl-2 (BAD) gene using HepaRG (AID 2283469). The method in brief: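 Differentiated HepaRG cells were exposed in duplicate in 0.5% DMSO for 48 h to eight-point half-log concentrations up to 100 uM. BAD mRNA was measured by Fluidigm TaqMan qRT-PCR, normalized to ACTB, GAPDH and POLR2A, and fitted bidirectionally against DMSO.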

Read-out in test [5]: Bcl-2 (BAX) gene, BAX (gene 581)
Nature of the test: LTEA_HepaRG_BAX: Life Technologies and Expression Analysis (LTEA) Assay for Bcl-2 (BAX) gene using HepaRG (AID 2283470). In short, it runs like this: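 HepaRG (human liver), 48 h exposure, duplicate wells. 8-pt curve, half-log from 100 uM, 0.5% DMSO. BAX transcript by TaqMan qRT-PCR; ACTB/GAPDH/POLR2A normalization; gain or loss vs DMSO baseline.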

Read-out in test [6]: adenosine kinase (ADK) gene, ADK (gene 132)
The test is described as follows: LTEA_HepaRG_ADK: Life Technologies and Expression Analysis (LTEA) Assay for adenosine kinase (ADK) gene using HepaRG (AID 2283471). The method in brief: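 HepaRG (human liver), 48 h chemical exposure, 8-pt half-log series, top 100 uM, 0.5% DMSO vehicle. Readout: ADK mRNA by qRT-PCR vs housekeeping genes; bidirectional curve fit relative to DMSO baseline.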

Read-out in test [7]: Alpha-fetoprotein (AFP) gene, AFP (gene 174)
The test is described as follows: LTEA_HepaRG_AFP: Life Technologies and Expression Analysis (LTEA) Assay for Alpha-fetoprotein (AFP) gene using HepaRG (AID 2283472). In short, it runs like this:
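HepaRG, single lot; 48 h post-plating -> serum-free induction medium; cpd 8-pt, 100 uM top, half-log, 0.5% DMSO, duplicate, 48 h. RNA -> qRT-PCR AFP, norm ACTB/GAPDH/POLR2A. Bidirectional fit vs DMSO.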

Read-out in test [8]: BCL2L11 (gene 10018)
Nature of the test: LTEA_HepaRG_BCL2L11: Life Technologies and Expression Analysis (LTEA) Assay for Bcl-2 (BCL2L11) gene using HepaRG (AID 2283473). In short, it runs like this: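 Cells were plated, cultured 48 h, switched to serum-free induction medium, then dosed in duplicate for 48 h at eight half-log concentrations up to 100 uM. Lysates underwent RNA isolation and TaqMan qRT-PCR; gain or loss versus DMSO was fitted.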

Read-out in test [9]: Apolipoprotein A-V (APOA5) gene, APOA5 (gene 116519)
Nature of the test: LTEA_HepaRG_APOA5: Life Technologies and Expression Analysis (LTEA) Assay for Apolipoprotein A-V (APOA5) gene using HepaRG (AID 2283474). The method in brief:
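Human liver HepaRG cells are treated 48 h with test chemicals (100 uM top, half-log dilutions, 0.5% DMSO). APOA5 mRNA induction or loss is measured by qRT-PCR relative to vehicle.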

Read-out in test [10]: Apoptosis regulator Bcl-2 (Homo sapiens) (UniProt P10415)
The test is described as follows: LTEA_HepaRG_BCL2: Life Technologies and Expression Analysis (LTEA) Assay for Bcl-2 gene using HepaRG (AID 2283475). In short, it runs like this:
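HepaRG, plated 48 h then switched to serum-free induction medium; dosed 48 h, 8 conc. (max 100 uM, half-log steps), duplicate, 0.5% DMSO. Lysis in RLT, RNA isolated, TaqMan qRT-PCR for BCL2; ACTB/GAPDH/POLR2A normalisation; bidirectional fit vs DMSO.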

Chain of Apoptosis regulator Bcl-2 (Homo sapiens) (P10415 whole entry, looked up): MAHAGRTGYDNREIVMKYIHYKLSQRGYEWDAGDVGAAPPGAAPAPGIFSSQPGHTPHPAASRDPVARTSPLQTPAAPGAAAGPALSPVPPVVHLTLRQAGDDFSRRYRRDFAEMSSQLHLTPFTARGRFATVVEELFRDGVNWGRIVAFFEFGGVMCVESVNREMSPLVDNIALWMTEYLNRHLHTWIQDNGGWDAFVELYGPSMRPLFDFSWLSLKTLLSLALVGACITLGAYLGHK

In the case of `Nc1c(Cl)c(F)nc(OCC(=O)O)c1Cl`, the compound was classed as inactive in [1], in test [2], in test [3], in test [4], in test [5] and in [6]. The compound was classed as inactive in test [7], in test [8], in test [9] and in test [10].
`COC(=O)c1c(C(F)F)nc(C(F)(F)F)c(C2=NCCS2)c1CC(C)C`: the compound was called inactive in test [1], in test [2], in test [3], in test [4], in test [5] and in test [6]. The result in test [7], in test [8], in test [9] and in [10] was inactive.
With `COC(=O)NS(=O)(=O)c1ccc(N)cc1`, the outcome in test [1], in [2], in test [4], in [5], in test [6] and in test [7] was inactive. Besides, the outcome in test [8], in test [9] and in [10] was inactive.
Regarding `N#Cc1c[nH]cc1-c1cccc2c1OC(F)(F)O2`, the outcome in test [1], in test [2], in [4], in [6] and in test [9] was inactive. Moreover, the AC50 in [5] was 23.3 µM (active); in [7], 73.3 µM (active); in test [8] it was 20.9 µM (active).
Regarding `C=C(C)CN(CC)c1c([N+](=O)[O-])cc(C(F)(F)F)cc1[N+](=O)[O-]`, the call in test [1], in [2], in [3], in test [4], in [5] and in test [6] was inactive. Moreover, the compound was classed as inactive in test [7], in [8], in [9] and in test [10].
For the compound `CCCCC(O)(Cn1cncn1)c1ccc(Cl)cc1Cl` (configuration not stated), the AC50 in [1] is 12.3 µM (active); in [2], 69.4 µM (active); in test [3], 73.3 µM (active); in test [5] it was 74.6 µM (active); in test [7], 68.4 µM (active); in test [9], 65.6 µM (active). Besides, the AC50 in test [10] is 59.5 µM (active). Also, the outcome in [4], in [6] and in test [8] was inactive.
On to `CCOP(=O)(OCC)Oc1nc(Cl)c(Cl)cc1Cl`, for which the compound was classed as inactive in test [1], in [3], in test [4], in [5] and in test [6]. The AC50 is 74.9 µM (active) in [2]; 75.9 µM (active) in test [7]; 76.6 µM (active) in test [8]; 83.8 µM (active) in test [9]; 68.4 µM (active) in test [10].
As for `CCN(CC)C(=O)C(C)Oc1cccc2ccccc12` (configuration not stated), the outcome in test [1], in test [4], in test [5], in test [6], in [8] and in test [10] was inactive. In addition, the AC50 was 69.8 µM (active) in test [2], 84.3 µM (active) in test [3], 73.6 µM (active) in [7] and 79.3 µM (active) in [9].
For `Nc1cnn(-c2ccccc2)c(=O)c1Cl`, the outcome in test [1], in [2], in [3], in test [4], in [5] and in test [6] was inactive. In addition, the compound was classed as inactive in test [7], in [8], in test [9] and in [10].
Regarding `O=C(Nc1ccccc1-c1ccc(Cl)cc1)c1cccnc1Cl`, the call in test [1], in test [2], in test [3], in [4], in [5] and in [6] was inactive. In addition, the compound was called inactive in [8], in test [9] and in [10]. Besides, in test [7], the AC50 is 52.5 µM (active).
For `CC(C)N1C(=O)c2ccccc2NS1(=O)=O`, the compound was called inactive in test [1], in test [2], in test [3], in test [4], in test [5] and in test [6]. For the same compound, the result in test [7], in [8], in test [9] and in test [10] was inactive.
`CC1(C)C(C=C(Cl)Cl)C1C(=O)OC(C#N)c1cccc(Oc2ccccc2)c1` (configuration not stated): the compound was classed as inactive in test [1], in test [2], in test [3], in test [4], in [5] and in test [6]. For the same compound, the call in test [7], in [8], in [9] and in test [10] was inactive.
Take `COP(=S)(OC)SCn1nnc2ccccc2c1=O`: the call in test [1], in [2], in test [3], in test [4], in test [5] and in test [6] was inactive. Also, the call in test [7], in test [8], in test [9] and in test [10] was inactive.
With `N#Cc1c(Cl)cccc1Cl`, the compound was classed as inactive in [1], in test [2], in test [3], in test [4], in test [5] and in test [6]. The result in test [7], in [8], in test [9] and in [10] was inactive.
In the case of `Cc1cnc(C2=NC(C)(C(C)C)C(=O)N2)c(C(=O)O)c1` (configuration not stated), the compound was classed as inactive in test [1], in test [2], in test [3], in test [4], in test [5] and in [6]. The call in test [7], in [8], in [9] and in test [10] was inactive.
Turning to `CCCCOCN(C(=O)CCl)c1c(CC)cccc1CC`, the outcome in test [1], in test [2], in [3], in test [4], in test [5] and in [6] was inactive. Moreover, the compound was classed as inactive in [7], in test [8], in [9] and in [10].
In the case of `CNC(=O)Oc1cccc2ccccc12`, the outcome in [1], in test [2], in test [3], in [4], in test [5] and in [6] was inactive. Besides, the call in [7], in test [8], in [9] and in [10] was inactive.

As a reminder, the AC50 is the midpoint of the concentration-response curve, whichever way the signal moves.
